Drawing on PubChem BioAssay (NCATS), this text covers Potency and outcome for 23 compounds.

Experiment [1] concerns the target Glutaminase kidney isoform, mitochondrial (Homo sapiens) (UniProt O94925). Nature of the experiment: qHTS for Inhibitors of Glutaminase (GLS): LOPAC Validation (AID 624146). Note: nearly all actives have a fitted effect of over 60% in size. Note: potency is the fitted concentration of half-maximal effect. In outline: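 hKGA in 45 mM KH2PO4 pH 8.2, 0.02% Tween-20 with pin-transferred compounds; 1 mM L-glutamine (stock) plus glutamate oxidase/HRP/Amplex Red coupling added. Fluorescence read initially and after 30 min at RT.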
(In general: qHTS replaces the single test concentration by a dilution series.)

A short description of experiment [2]: qHTS of Trypanosoma Brucei Inhibitors: LOPAC Validation (AID 624147). The procedure, abridged: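 TbPYK + substrate in 50 mM TEA pH 7.2, 100 mM KCl, 10 mM MgCl2, 0.05% BSA, 0.01% Tween-20; cpd pinned; ADP 130 uM final; 45 min RT; Kinase-Glo Plus 10 min; luminescence endpoint.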
For experiment [3], the target named is Luciferin 4-monooxygenase (Photinus pyralis) (UniProt P08659). The experiment is described as follows: Biochemical firefly luciferase enzyme assay for NPC (AID 624030).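 Note: purified P. pyralis luciferase at 10 nM with luciferin and ATP substrate; series mostly up to about 59 µM; nearly all actives have a fitted effect of over 70% in size.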 The procedure, abridged: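 Purified P. pyralis luciferase at 10 nM in 50 mM Tris Acetate (final), luminescence read within 5 minutes of enzyme addition to compounds. Activity normalised to PTC124 versus DMSO; concentration-response curves classed by r2, magnitude and activity.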

Experiment [4] can be described thus: S16 Schwann cell viability assay (CellTiter-Glo assay) (AID 624031). Note: nearly all actives have a fitted effect of over 70% in size. Note: potency is the fitted concentration of half-maximal effect. In outline:
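Native S16 rat Schwann cells in DMEM/10% FBS without phenol red were incubated overnight, then exposed to compounds for 24 h at 37 °C/5% CO2. Viability was read as ATP luminescence (CellTiter-Glo), normalized to no-cell wells and DMSO (0%).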
For orientation: In ATP-based viability assays light output follows the ATP content of the culture.

Experiment [5] is described as follows: S16 Schwann cell PMP22 intronic element firefly luciferase assay (AID 624032). Note: series mostly up to about 58 µM; nearly all actives have a fitted effect of over 30% in size. In outline:
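Rat S16 Schwann cells stably carrying firefly luciferase driven by a PMP22 intronic element, in 10% FBS, treated 24 h at 37 C. ONE-Glo luminescence normalized to PTC124 control and DMSO (0%); curves classed by r2, magnitude and activity.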

Experiment [6] is described as follows: S16 Schwann cell PMP22 intronic element beta-lactamase assay (AID 624044; calls by dose curve; note: nearly all actives have a fitted effect of over 15% in size; note: potency is the fitted concentration of half-maximal effect). The procedure, abridged:
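Rat S16 Schwann cells with beta-Lac driven by a PMP22 intronic element, compound-treated 24 h at 37 °C. LiveBLAzer FRET B/G read: 460 nm normalized to potassium clavulanate vs DMSO; 535 nm FRET as viability; concentration-effect curves classified.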

Results filed as inconclusive are left out. Entries that show only a call come without a potency. Calls of active or inactive are those of the source. Unless noted, calls come from the whole dose curve; as a rule, active = well fitted curve in the direction sought with a large enough effect; inconclusive = small, poorly fitted or top-dose-only effect, or another doubt; inactive = no such curve, though single readings can be large; an effect the other way counts as inactive or inconclusive.

Sequence of Glutaminase kidney isoform, mitochondrial (Homo sapiens) (O94925 whole entry, looked up, canonical isoform): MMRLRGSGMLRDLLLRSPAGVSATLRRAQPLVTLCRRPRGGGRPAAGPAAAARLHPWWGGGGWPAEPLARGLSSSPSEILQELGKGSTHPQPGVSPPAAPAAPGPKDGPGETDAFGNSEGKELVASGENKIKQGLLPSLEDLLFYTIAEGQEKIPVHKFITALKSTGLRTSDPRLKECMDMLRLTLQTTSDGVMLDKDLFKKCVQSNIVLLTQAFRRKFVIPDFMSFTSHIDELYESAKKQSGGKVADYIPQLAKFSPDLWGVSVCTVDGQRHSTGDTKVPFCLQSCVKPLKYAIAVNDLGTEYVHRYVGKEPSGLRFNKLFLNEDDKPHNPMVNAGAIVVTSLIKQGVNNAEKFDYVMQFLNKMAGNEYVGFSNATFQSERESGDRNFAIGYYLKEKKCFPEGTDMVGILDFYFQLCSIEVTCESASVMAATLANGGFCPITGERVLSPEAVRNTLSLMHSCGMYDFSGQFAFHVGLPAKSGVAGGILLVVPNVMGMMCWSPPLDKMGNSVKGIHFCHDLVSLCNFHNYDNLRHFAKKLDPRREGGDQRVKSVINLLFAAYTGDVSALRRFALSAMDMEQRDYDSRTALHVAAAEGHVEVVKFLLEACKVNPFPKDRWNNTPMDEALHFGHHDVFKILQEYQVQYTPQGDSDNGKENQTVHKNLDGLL
Sequence of Luciferin 4-monooxygenase (Photinus pyralis) (P08659 whole entry, looked up): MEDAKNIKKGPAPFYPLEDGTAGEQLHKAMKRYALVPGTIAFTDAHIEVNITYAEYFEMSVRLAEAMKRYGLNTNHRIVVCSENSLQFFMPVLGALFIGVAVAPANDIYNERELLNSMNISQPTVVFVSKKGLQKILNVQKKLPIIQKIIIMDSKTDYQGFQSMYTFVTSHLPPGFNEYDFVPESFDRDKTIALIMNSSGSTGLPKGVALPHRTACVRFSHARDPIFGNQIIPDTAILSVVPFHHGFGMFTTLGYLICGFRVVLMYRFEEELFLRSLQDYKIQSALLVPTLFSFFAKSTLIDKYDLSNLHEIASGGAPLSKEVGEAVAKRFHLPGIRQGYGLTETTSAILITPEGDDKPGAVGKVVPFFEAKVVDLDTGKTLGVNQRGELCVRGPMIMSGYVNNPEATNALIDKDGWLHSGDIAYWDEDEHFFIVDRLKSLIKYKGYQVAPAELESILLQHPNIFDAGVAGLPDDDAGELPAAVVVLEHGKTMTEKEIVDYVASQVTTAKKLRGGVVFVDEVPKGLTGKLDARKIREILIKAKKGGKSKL

For `COCCCC/C(=N\OCCN)c1ccc(C(F)(F)F)cc1`, the Potency entry in experiment [1] was “inactive”. Further, in experiment [2], the compound was called inactive.

With `CC(C)(C)c1ccc(C(=O)CCCN2CCC(OC(c3ccccc3)c3ccccc3)CC2)cc1`, the Potency result in experiment [3] and in experiment [1] was “inactive” throughout. Also, in experiment [4], the Potency is 20.3 µM (active). Besides, the compound was called inactive in experiment [2].

`CN(C)CCN(Cc1cccs1)c1ccccn1`: the Potency result in experiment [3], in experiment [5] and in experiment [1] was “inactive” each time. Besides, the result in experiment [2] was inactive.

As to `CN1C(=O)CC[C@H]1c1cccnc1`, the Potency entry in experiment [1] is “inactive”.

As for `c1cc(CN2CCCCC2)cc(OCCCNc2nc3ccccc3s2)c1`, the Potency result in experiment [3], in experiment [5], in experiment [6] and in experiment [1] was “inactive” each time. Further, the compound was classed as inactive in experiment [2].

Regarding `C=CCc1ccccc1OCC(O)CNC(C)C` (stereo not drawn), the Potency result in experiment [3], in experiment [4] and in experiment [1] was “inactive” in each case. Further, the compound was classed as inactive in experiment [2].

On to `CN(C)CC/C=C1\c2ccccc2COc2ccccc21`, for which the Potency entry in experiment [3] and in experiment [1] was “inactive” in each case. The compound was classed as inactive in experiment [2].

For the compound `CN(C)CCCN1c2ccccc2Sc2ccc(C(F)(F)F)cc21`, the Potency entry in experiment [3] and in experiment [1] was “inactive” throughout.

For the compound `C#CCN(C)CCCOc1ccc(Cl)cc1Cl`, the Potency result in experiment [6] and in experiment [1] was “inactive” throughout.

Consider `O=C(O)CN(CCOCCOCCN(CC(=O)O)CC(=O)O)CC(=O)O`, for which the Potency entry in experiment [3], in experiment [4] and in experiment [1] was “inactive” throughout. The call in experiment [2] was inactive.

For `c1ccc2c(c1)CCCC2C1=NCCN1` (stereo not drawn), the Potency result in experiment [1] was “inactive”. In addition, the compound was classed as inactive in experiment [2].

For `C(=C\c1ccccc1)/CN1CCN(C(c2ccccc2)c2ccccc2)CC1`, the Potency result in experiment [1] is “inactive”. In addition, in experiment [2], the outcome was inactive.

With `COc1ccc([C@@H]2Sc3ccccc3N(CCN(C)C)C(=O)[C@@H]2OC(C)=O)cc1`, the Potency entry in experiment [3], in experiment [4] and in experiment [1] was “inactive” in each case. In experiment [2], the compound was called inactive.

Take `O=C(CCCN1CCC(O)(c2cccc(C(F)(F)F)c2)CC1)c1ccc(F)cc1`: the Potency result in experiment [3] and in experiment [1] was “inactive” in each case.

`NC/C=C/C(=O)O`: the Potency result in experiment [3], in experiment [4] and in experiment [1] was “inactive” throughout. In addition, in experiment [2], the compound was classed as inactive.

For `O=C1CC2(CCCC2)CC(=O)N1CCCCN1CCN(c2ncccn2)CC1`, the Potency result in experiment [3], in experiment [4] and in experiment [1] was “inactive” each time. In addition, in experiment [2], the result was inactive.

On to `CCCCCCCC/C=C\CCCCCCCC(=O)NCc1ccc(O)c(OC)c1`, for which the Potency entry in experiment [3] and in experiment [4] was “inactive” in each case. The Potency in experiment [6] is 12.6 µM (active). The compound was classed as inactive in experiment [2].

Consider `CN1C[C@H](C(=O)N[C@]2(C)O[C@@]3(O)[C@@H]4CCCN4C(=O)[C@H](Cc4ccccc4)N3C2=O)C[C@@H]2c3cccc4[nH]cc(c34)C[C@H]21`, for which the Potency result in experiment [3], in experiment [6] and in experiment [1] was “inactive” in each case. Besides, in experiment [2], the call was inactive.

Regarding `NCCCNCCSP(=O)(O)O`, the Potency entry in experiment [3], in experiment [4] and in experiment [1] was “inactive” in each case. Further, the result in experiment [2] was inactive.

In the case of `Cc1ccc(/C(=C\CN2CCCC2)c2ccccn2)cc1`, the Potency result in experiment [3], in experiment [4] and in experiment [1] was “inactive” in each case. The call in experiment [2] was inactive.

Regarding `CCOC(=O)C1=C(C)NC(C)=C(C(=O)OC)C1c1cccc(Cl)c1Cl` (stereo not drawn), the Potency entry in experiment [3], in experiment [4], in experiment [6] and in experiment [1] was “inactive” in each case. The result in experiment [2] was inactive.

For the compound `CCN1CCC[C@H]1CNC(=O)c1c(O)c(Cl)cc(Cl)c1OC`, the Potency result in experiment [3], in experiment [4] and in experiment [1] was “inactive” each time. Also, in experiment [2], the call was inactive.

As for `CC1=C(C)C(=O)C(CCCCC#CCCCC#CCO)=C(C)C1=O`, the Potency result in experiment [3] and in experiment [6] was “inactive” throughout. In addition, the Potency in experiment [1] is 11.2 µM (active). The compound was classed as inactive in experiment [2].
